In PubChem BioAssay (NCI):
Several values for one entry are separate records, joined by “and”; a condition that tells them apart may be missing. Identical values can stand only once. This is part of a sample that, as a whole, favours compounds with a hit. Of some 79,000 tested, about 15% had one in any assay. The source holds several records for some structures; these can differ, active in one and inactive in another. Activity calls are given as the source filed them. Cut-off read from the data, not from the text of the source: active = growth inhibition above about 70%; inactive = the rest.

Experiments:
[1] = NCI Yeast Anticancer Drug Screen. Data for the rad52 strain (AID 147);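 note: 0% = growth of vehicle-treated control cultures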; details: S. cerevisiae rad52 mutant growth inhibition, stronger effect = higher value
Summary of the method: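 Yeast strain carrying a DNA damage repair alteration was exposed to test compounds. Growth inhibition was measured relative to vehicle-treated controls.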

[2] = NCI Yeast Anticancer Drug Screen. Data for the wt1 strain (AID 149);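 note: 0% = growth of vehicle-treated wt1 cultures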; details: S. cerevisiae wt1 strain (SPY 50644) growth inhibition, stronger effect = higher value
Summary of the method: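 The wt1 strain was treated with compounds, and growth was compared with vehicle-treated cultures to give inhibition.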

[3] = NCI Yeast Anticancer Drug Screen. Data for the rad50EPP+ strain (AID 151);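 note: 0% = growth of vehicle-treated control cultures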; details: S. cerevisiae rad50 mutant strain, stronger effect = higher value
Summary of the method: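 Yeast strain carrying rad50 alteration (rad50EPP+) exposed to compounds; growth inhibition measured relative to vehicle-treated controls.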

[4] = NCI Yeast Anticancer Drug Screen. Data for the mgt1 strain (AID 153); details: S. cerevisiae mgt1 mutant growth inhibition, stronger effect = higher value
Summary of the method: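 Yeast mgt1 strain (DNA repair/cell-cycle alteration panel) exposed to compounds; growth inhibition measured relative to vehicle-treated controls.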

[5] = NCI Yeast Anticancer Drug Screen. Data for the rad50 strain (AID 155);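 note: 0% = growth of vehicle-only cultures of the same strain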; details: S. cerevisiae rad50 strain growth inhibition, stronger effect = higher value
Summary of the method: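 Cells are treated with compound, grown, and their growth is then scored against vehicle-only cultures of the same repair-deficient yeast strain.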

[6] = NCI Yeast Anticancer Drug Screen. Data for the mec2-1 strain (AID 157); details: S. cerevisiae mec2-1 strain, stronger effect = higher value
Summary of the method: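 mec2-1 yeast strain, carrying an alteration in DNA damage repair or cell cycle control, was exposed to compounds; growth inhibition was measured relative to vehicle-treated controls.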

[7] = NCI Yeast Anticancer Drug Screen. Data for the rad14 strain (AID 159);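 note: 0% = growth of vehicle-treated control cultures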; details: S. cerevisiae rad14 strain growth inhibition, stronger effect = higher value
Summary of the method: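 Readout: yeast growth inhibition, referenced to vehicle-only cultures. Strain bears a defined alteration in DNA damage repair.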

[8] = NCI Yeast Anticancer Drug Screen. Data for the sgs1 mgt1 strain (AID 161);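 note: 0% = growth of cultures given vehicle only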; details: S. cerevisiae sgs1 mgt1 strain, stronger effect = higher value
Summary of the method: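 This yeast growth screen uses a strain with defined DNA-repair lesions; compound-treated growth is compared with vehicle-treated growth.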

[9] = NCI Yeast Anticancer Drug Screen. Data for the CLN2oe strain (AID 163);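 note: 0% = growth of vehicle-only control cultures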; details: S. cerevisiae CLN2oe strain, stronger effect = higher value
Summary of the method: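 Yeast cells carrying a defined cell-cycle control alteration were exposed to test compounds. Growth inhibition was scored against vehicle-treated control cultures.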

[10] = NCI Yeast Anticancer Drug Screen. Data for the cln2 rad14 strain (AID 165);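 note: 0% = growth equal to vehicle treated cultures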; details: S. cerevisiae cln2 rad14 strain, stronger effect = higher value
Summary of the method: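 Yeast carrying cln2 and rad14 alterations (cell cycle control and DNA damage repair) were exposed to compounds. Growth inhibition was measured against vehicle-treated controls.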

[11] = NCI Yeast Anticancer Drug Screen. Data for the bub3 strain (AID 167); details: S. cerevisiae bub3 mutant strain, stronger effect = higher value
Summary of the method: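 Part of a panel of yeast mutants defective in DNA damage repair or cell cycle regulation. Each strain is grown with compound, and inhibition is calculated relative to solvent-treated cultures.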

[12] = NCI Yeast Anticancer Drug Screen. Data for the wt2 strain (AID 169);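 note: 0% = growth of vehicle-treated yeast cultures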; details: S. cerevisiae wt2 strain growth inhibition, stronger effect = higher value
Summary of the method: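 Yeast cells were exposed to test compounds, and growth inhibition was measured relative to vehicle-treated controls.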

[13] = NCI Yeast Anticancer Drug Screen. Data for the sgs1 strain (AID 173);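 note: 0% = growth of vehicle-only control cultures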; details: S. cerevisiae sgs1 mutant, stronger effect = higher value
Summary of the method: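 Yeast mutant strains carrying defined defects in DNA damage repair or cell cycle control were exposed to test compounds. Growth inhibition was scored against vehicle-treated controls.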

[14] = NCI Yeast Anticancer Drug Screen. Data for the mlh1 rad18 strain (AID 175); details: S. cerevisiae mlh1 rad18 strain growth inhibition, stronger effect = higher value
Summary of the method: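 Growth inhibition of the yeast strain was measured after compound exposure and expressed relative to vehicle-treated controls. The strain carries defined defects in DNA damage repair.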

[15] = NCI Yeast Anticancer Drug Screen. Data for the rad18 strain (AID 177); details: S. cerevisiae rad18 mutant growth inhibition, stronger effect = higher value
Summary of the method: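 Yeast carrying a defined DNA damage repair alteration were exposed to compounds. Growth inhibition was expressed relative to vehicle-treated controls.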

[16] = at 5.0 µM (retest, dose inferred, filed as 0.5)
[17] = at 50.0 µM (retest, dose inferred, filed as 5.0)

Measured: growth inhibition

COc1ccc2c(c1)n([O-])c1ccccc1[n+]2=O
66% (inactive) and 91% (active): [5]; [16]
active: [1]; at 11.0 µM 86% | [1]; at 33.0 µM 95% | [1]; at 100.0 µM 97% | [3]; at 3.7 µM 72% | [3]; at 11.0 µM 93% | [3]; at 33.0 µM 97% | [3]; at 100.0 µM 98% | [4]; at 100.0 µM 88% | [5]; at 11.0 µM 91% | [5]; at 33.0 µM 95% | [5]; [17] 95% and 98% | [5]; at 100.0 µM 98% | [6]; [17] 75% and 99% | [6]; at 100.0 µM 93% | [7]; at 100.0 µM 95% | [8]; [17] 71% and 99% | [9]; at 100.0 µM 75% | [10]; [17] 90% and 97% | [10]; at 50.0 µM 96.3% | [11]; [17] 85% and 99% | [11]; at 50.0 µM 95.3% | [11]; at 100.0 µM 91% | [12]; at 100.0 µM 77% | [13]; at 33.0 µM 76% | [13]; at 100.0 µM 95% | [14]; [17] 93% and 98% | [15]; at 3.7 µM 75% | [15]; at 11.0 µM 93% | [15]; at 33.0 µM 97% | [15]; at 100.0 µM 96%
5% (inactive) and 73% (active): [8]; [16]
inactive: [1]; at 1.2 µM 16% | [1]; at 3.7 µM 48% | [2]; at 1.2 µM 0% | [2]; at 3.7 µM 2% | [2]; at 11.0 µM 9% | [2]; at 33.0 µM 24% | [2]; at 100.0 µM 69% | [3]; at 1.2 µM 34% | [4]; at 1.2 µM -1% | [4]; at 3.7 µM 2% | [4]; at 11.0 µM 9% | [4]; at 33.0 µM 33% | [5]; at 1.2 µM 18% | [5]; at 3.7 µM 33% | [5]; at 50.0 µM -18.6% | [6]; at 1.2 µM 3% | [6]; at 3.7 µM 7% | [6]; [16] 15% and 27% | [6]; at 11.0 µM 19% | [6]; at 33.0 µM 50% | [6]; at 50.0 µM 50.2% | [7]; at 1.2 µM 6% | [7]; at 3.7 µM 12% | [7]; at 11.0 µM 25% | [7]; at 33.0 µM 56% | [8]; at 50.0 µM -13.2% | [9]; at 1.2 µM -4% | [9]; at 3.7 µM -7% | [9]; at 11.0 µM -2% | [9]; at 33.0 µM 25% | [10]; [16] 6% and 22% | [11]; at 1.2 µM 3% | [11]; at 3.7 µM 4% | [11]; [16] 6% and 10% | [11]; at 11.0 µM 14% | [11]; at 33.0 µM 60% | [12]; at 1.2 µM -2% | [12]; at 3.7 µM 11% | [12]; at 11.0 µM 11% | [12]; at 33.0 µM 26% | [13]; at 1.2 µM 5% | [13]; at 3.7 µM 18% | [13]; at 11.0 µM 41% | [14]; at 50.0 µM 6.8% | [15]; at 1.2 µM 39%
17% (inactive) and 81% (active): [14]; [16]

O=C(NO)Nc1cc(Cl)cc(Cl)c1
active: [1]; at 11.0 µM 99% | [1]; at 33.0 µM 99% | [1]; at 100.0 µM 97% | [2]; at 11.0 µM 80% | [2]; at 33.0 µM 99% | [2]; at 100.0 µM 98% | [3]; at 33.0 µM 88% | [3]; at 100.0 µM 86% | [4]; at 11.0 µM 100% | [4]; at 33.0 µM 99% | [4]; at 100.0 µM 98% | [5]; at 11.0 µM 99% | [5]; at 33.0 µM 99% | [5]; [17] 99% | [5]; at 50.0 µM 99.3% | [5]; at 100.0 µM 96% | [6]; at 11.0 µM 99% | [6]; at 33.0 µM 99% | [6]; [17] 99% | [6]; at 50.0 µM 99.2% | [6]; at 100.0 µM 98% | [7]; at 11.0 µM 99% | [7]; at 33.0 µM 98% | [7]; at 100.0 µM 98% | [8]; [17] 99% | [8]; at 50.0 µM 98.8% | [9]; at 11.0 µM 99% | [9]; at 33.0 µM 99% | [9]; at 100.0 µM 98% | [10]; [17] 99% | [10]; at 50.0 µM 99% | [11]; at 11.0 µM 99% | [11]; at 33.0 µM 99% | [11]; [17] 99% | [11]; at 50.0 µM 98.8% | [11]; at 100.0 µM 98% | [12]; at 11.0 µM 98% | [12]; at 33.0 µM 99% | [12]; at 100.0 µM 98% | [13]; at 11.0 µM 100% | [13]; at 33.0 µM 100% | [13]; at 100.0 µM 98% | [14]; [17] 99% | [14]; at 50.0 µM 99.3% | [15]; at 11.0 µM 99% | [15]; at 33.0 µM 99% | [15]; at 100.0 µM 98%
inactive: [1]; at 1.2 µM 7% | [1]; at 3.7 µM 39% | [2]; at 1.2 µM -3% | [2]; at 3.7 µM -3% | [3]; at 1.2 µM -4% | [3]; at 3.7 µM -4% | [3]; at 11.0 µM 19% | [4]; at 1.2 µM -3% | [4]; at 3.7 µM 16% | [5]; at 1.2 µM 7% | [5]; at 3.7 µM 50% | [5]; [16] 24% | [6]; at 1.2 µM -2% | [6]; at 3.7 µM 11% | [6]; [16] 0% | [7]; at 1.2 µM 8% | [7]; at 3.7 µM 20% | [8]; [16] 58% | [9]; at 1.2 µM 7% | [9]; at 3.7 µM 26% | [10]; [16] 21% | [11]; at 1.2 µM -2% | [11]; at 3.7 µM 10% | [11]; [16] -17% | [12]; at 1.2 µM -3% | [12]; at 3.7 µM 6% | [13]; at 1.2 µM -2% | [13]; at 3.7 µM 54% | [14]; [16] 64% | [15]; at 1.2 µM 3% | [15]; at 3.7 µM 34%
